From PubChem BioAssay (NCATS)
Inconclusive results are not listed. Activity calls are given as the source filed them. Calls follow the shape of the dose curve; as a rule, active = well fitted curve in the direction sought with a large enough effect; inconclusive = small, poorly fitted or top-dose-only effect, or another doubt; inactive = no such curve, though single readings can be large; an effect the other way counts as inactive or inconclusive.

Tests used:
[1] = qHTS of pediatric cancer cell lines to identify multiple opportunities for drug repurposing: Confirmatory screen for BT-37 cells (AID 1347117);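 also: potency is read from the fitted curve at half-maximal effect; viability measured after 48 h of compound exposure; nearly all actives have a fitted effect of over 55% in size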
How it was run: (§1)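 Cells (500-1,000/well) rested 5 h, then received compounds for 48 h; metabolically active cells were measured by CellTiter-Glo luminescence. Final concentrations spanned up to 46 µM (MIPE, 11-point) or 0.59 nM-46 µM (NPC, 8-point) in primary screens, 11-point in follow-ups.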

[2] = qHTS of pediatric cancer cell lines to identify multiple opportunities for drug repurposing: Confirmatory screen for TC32 cells (AID 1347118);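 also: potency is read from the fitted curve at half-maximal effect; cells exposed to compound for 48 h before the read; nearly all actives have a fitted effect of over 65% in size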
How it was run: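 TC32 cells, 500-1,000/well in growth medium, compound-treated 48 h at 37 °C; viability from CellTiter-Glo luminescence. Primary screen: MIPE 11-point (0.78 nM–46 µM final), NPC 8-point (0.59 nM–46 µM final); confirmatory at 11-point dilutions.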

[3] = qHTS of pediatric cancer cell lines to identify multiple opportunities for drug repurposing: Confirmatory screen for MG 63 (6-TG R) cells (AID 1347119); also: nearly all actives have a fitted effect of over 55% in size; also: potency is read from the fitted curve at half-maximal effect
How it was run: as §1

[4] = qHTS of pediatric cancer cell lines to identify multiple opportunities for drug repurposing: Confirmatory screen for U-2 OS cells (AID 1347122); also: potency is read from the fitted curve at half-maximal effect; nearly all actives have a fitted effect of over 65% in size
How it was run: as §1

[5] = qHTS of pediatric cancer cell lines to identify multiple opportunities for drug repurposing: Confirmatory screen for Rh41 cells (AID 1347123);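 also: potency is read from the fitted curve at half-maximal effect; 48 h compound exposure; nearly all actives have a fitted effect of over 60% in size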
How it was run: as §1

[6] = qHTS of pediatric cancer cell lines to identify multiple opportunities for drug repurposing: Confirmatory screen for RD cells (AID 1347124);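 also: cells exposed to compound for 48 h before viability readout; nearly all actives have a fitted effect of over 65% in size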; also: potency is read from the fitted curve at half-maximal effect
How it was run: as §1

[7] = qHTS of pediatric cancer cell lines to identify multiple opportunities for drug repurposing: Confirmatory screen for Rh30 cells (AID 1347126); also: potency is read from the fitted curve at half-maximal effect; nearly all actives have a fitted effect of over 55% in size
How it was run: as §1

[8] = qHTS of pediatric cancer cell lines to identify multiple opportunities for drug repurposing: Confirmatory screen for Saos-2 cells (AID 1347127); also: potency is read from the fitted curve at half-maximal effect; nearly all actives have a fitted effect of over 60% in size
How it was run: as §1

[9] = qHTS of pediatric cancer cell lines to identify multiple opportunities for drug repurposing: Confirmatory screen for OHS-50 cells (AID 1347128);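 also: potency is read from the fitted curve at half-maximal effect; compound exposure lasted 48 h at 37 degrees C; nearly all actives have a fitted effect of over 55% in size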
How it was run: as §1

[10] = qHTS of pediatric cancer cell lines to identify multiple opportunities for drug repurposing: Confirmatory screen for SK-N-SH cells (AID 1347129);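 also: cells exposed to compound for 48 h before viability read; nearly all actives have a fitted effect of over 60% in size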; also: potency is read from the fitted curve at half-maximal effect
How it was run: as §1

[11] = qHTS of pediatric cancer cell lines to identify multiple opportunities for drug repurposing: Confirmatory screen for Rh18 cells (AID 1347125)
How it was run: as §1

[12] = qHTS of pediatric cancer cell lines to identify multiple opportunities for drug repurposing: Confirmatory screen for control Hh wild type fibroblast cells (AID 1347121); also: nearly all actives have a fitted effect of over 70% in size; also: potency is read from the fitted curve at half-maximal effect
How it was run: as §1

[13] = system: Zika virus NS2B-NS3 protease; experiment: Primary screen GU AMC qHTS for Zika virus inhibitors (AID 1347154); also: nearly all actives have a fitted effect of over 70% in size
How it was run: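 Fluorogenic AMC-substrate cleavage by noncovalent NS2B-NS3 protease complex (25 nM, pH 8.0 Tris buffer with Tween 20) followed for 15 minutes at room temperature (~20% conversion). Percent inhibition from ex340/em450 signal change, fitted by 4-parameter Hill equation.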

Furin (Homo sapiens) = Furin (Homo sapiens) (UniProt P09958); experiment: Furin counterscreen qHTS for Zika virus inhibitors (AID 1347149); also: potency is read from the fitted curve at half-maximal effect; nearly all actives have a fitted effect of over 70% in size
Chain of Furin (Homo sapiens) (P09958 whole entry, looked up): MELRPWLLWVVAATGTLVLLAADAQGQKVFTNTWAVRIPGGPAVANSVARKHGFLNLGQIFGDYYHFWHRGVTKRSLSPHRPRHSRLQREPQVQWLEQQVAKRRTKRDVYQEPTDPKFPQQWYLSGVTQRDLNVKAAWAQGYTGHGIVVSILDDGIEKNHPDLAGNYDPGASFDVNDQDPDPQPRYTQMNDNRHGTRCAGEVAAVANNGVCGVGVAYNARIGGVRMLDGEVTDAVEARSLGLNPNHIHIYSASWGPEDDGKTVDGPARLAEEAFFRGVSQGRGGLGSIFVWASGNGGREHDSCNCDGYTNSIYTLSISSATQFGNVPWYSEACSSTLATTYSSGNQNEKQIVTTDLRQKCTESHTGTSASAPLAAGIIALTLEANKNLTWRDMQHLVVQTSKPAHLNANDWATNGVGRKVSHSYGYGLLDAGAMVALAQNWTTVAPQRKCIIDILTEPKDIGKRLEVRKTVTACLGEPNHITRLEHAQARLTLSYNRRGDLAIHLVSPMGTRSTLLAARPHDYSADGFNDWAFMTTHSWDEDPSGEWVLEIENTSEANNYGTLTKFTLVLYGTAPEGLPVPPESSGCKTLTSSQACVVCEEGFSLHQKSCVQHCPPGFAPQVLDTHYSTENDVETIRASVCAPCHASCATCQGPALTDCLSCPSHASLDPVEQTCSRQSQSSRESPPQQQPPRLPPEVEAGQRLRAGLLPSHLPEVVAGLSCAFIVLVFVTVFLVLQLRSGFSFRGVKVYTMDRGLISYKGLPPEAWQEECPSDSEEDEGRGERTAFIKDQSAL
How it was run: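 Fluorogenic cleavage of BOC-RVRR-AMC (2 microM final, Km ~15 µM) was monitored (ex 340, em 450 nm) at 37C after 15 min RT preincubation of 5 nM furin with compounds in HEPES pH 7.0 buffer with CaCl2 and Triton X-100. Percent inhibition was fitted to a 4-parameter Hill curve.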

[14] = system: Zika virus NS2B-NS3 protease (linked construct); experiment: Confirmatory screen NINDS AMC qHTS for Zika virus inhibitors (AID 1347152); also: potency is read from the fitted curve at half-maximal effect; nearly all actives have a fitted effect of over 70% in size
How it was run: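 Linked NS2B-NS3 1 nM, Tris pH 8.0/0.01% Tween 20; cpd 15 min RT dark; + Nle-KRR-AMC 10 µM (Km 18.3 µM); read 0 and 15 min, 340/450 nm; %inh vs controls, 4-param Hill.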

[15] = system: Zika virus NS2B-NS3 protease (unlinked complex); experiment: Confirmatory screen GU AMC qHTS for Zika virus inhibitors (AID 1347153)
How it was run: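 Unlinked NS2B-NS3 complex (25 nM) in 10 mM Tris-HCl pH 8.0, 0.01% Tween 20 preincubated 15 min with compound, then 10 microM Bz-Nle-KRR-AMC (Km 18.3 µM). Fluorescence change over 15 min, normalized, Hill-fitted.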

[16] = Confirmatory screen GU Rhodamine qHTS for Zika virus inhibitors qHTS (AID 1347157)
How it was run: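 A qHTS format was used, with compound concentrations ranging up to 114 microM. Each compound was preincubated with 25 nM NS2B-NS3 protease, and the substrate was then added at 1.5 microM. Curves were fitted with a 4-parameter Hill model.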

| Compound | Potency [1] | Potency [2] | Potency [3] | Potency [4] | Potency [5] | Potency [6] | Potency [7] | Potency [8] | Potency [9] | Potency [10] | Potency [11] | Potency [12] | Potency [13] | Potency (Furin (Homo sapiens)) | Potency [14] | Potency [15] | Potency [16] |
| --- | --- | --- | --- | --- | --- | --- | --- | --- | --- | --- | --- | --- | --- | --- | --- | --- | --- |
| COc1cc(Nc2ncc(F)c(Nc3ccc4c(n3)N(COP(=O)(O)O)C(=O)C(C)(C)O4)n2)cc(OC)c1OC | 10.4 µM (active) | 5.85 µM (active) | 2.33 µM (active) | 4140 nM (active) | 3290 nM (active) | 16.5 µM (active) | 2.33 µM (active) | 7.37 µM (active) | 5.22 µM (active) | 2.35 µM (active) |  |  |  |  |  |  |  |
| CNC(=O)c1c(F)cccc1Nc1nc(Nc2cc3c(cc2OC)CCN3C(=O)CN(C)C)nc2[nH]ccc12 | 26.1 µM (active) | 0.522 µM (active) | 3.69 µM (active) | 928 nM (active) | 414 nM (active) |  | 0.585 µM (active) | 3.69 µM (active) | 16.5 µM (active) | 5.9 µM (active) | 14.7 µM (active) |  |  |  |  |  |  |
| Cc1[nH]nc2ccc(-c3cncc(OC[C@@H](N)Cc4ccccc4)c3)cc12 | 2.93 µM (active) | 2.93 µM (active) | 3.69 µM (active) |  |  |  | 47.9 µM (active) | 4.65 µM (active) | 4.65 µM (active) | 2.15 µM (active) | 8.27 µM (active) | 23.3 µM (active) |  |  |  |  |  |
| Cc1[nH]c2ccccc2c1CCNCc1ccc(C=CC(=O)NO)cc1 | 0.165 µM (active) | 0.117 µM (active) | 0.165 µM (active) |  | 4.1 nM (active) | inactive |  | 0.233 µM (active) | 0.293 µM (active) | 0.469 µM (active) | 0.165 µM (active) |  | inactive |  |  |  |  |
| CC(C)c1cc(C(=O)N2Cc3ccc(CN4CCN(C)CC4)cc3C2)c(O)cc1O | 0.414 µM (active) | 0.465 µM (active) |  | 414 nM (active) | 585 nM (active) | 0.522 µM (active) | 0.585 µM (active) |  |  | 0.469 µM (active) | 0.657 µM (active) | inactive | inactive |  |  |  |  |
| C[C@@H](Oc1cc(-c2cnn(C3CCNCC3)c2)cnc1N)c1c(Cl)ccc(F)c1Cl | 20.8 µM (active) | 4.65 µM (active) | 13.1 µM (active) |  |  |  | 7.37 µM (active) | 13.1 µM (active) | 14.7 µM (active) | 7.43 µM (active) | 18.5 µM (active) |  | inactive |  |  |  |  |
| COC(=O)Nc1ccc(-c2nc(N3CCOCC3)c3cnn(C4CCN(Cc5cccnc5)CC4)c3n2)cc1 | 0.928 µM (active) | 1.31 µM (active) | 1.85 µM (active) | 11700 nM (active) | 1310 nM (active) |  | 5.85 µM (active) |  |  | 14.8 µM (active) |  |  |  |  |  |  |  |
| O=C(Nc1cc(C(F)(F)F)cc(C(F)(F)F)c1)c1cc(Cl)ccc1O | 1.85 µM (active) | 2.93 µM (active) | 0.928 µM (active) |  |  |  |  | 1.65 µM (active) | 0.928 µM (active) | 3.72 µM (active) | 3.69 µM (active) | 2.33 µM (active) | inactive | 55.5 µM (active) | 49.4 µM (active) | 49.4 µM (active) | 4.94 µM (active) |
| CNC(=O)CN1CCC(Oc2cc3c(Nc4cccc(Cl)c4F)ncnc3cc2OC)CC1 | 0.928 µM (active) | 1.04 µM (active) | inactive |  |  |  | 10.4 µM (active) |  |  | inactive | 5.85 µM (active) | inactive | inactive |  |  |  |  |
| CN(C)Cc1c(C(=O)NCCOc2ccc(C(=O)NO)cc2)oc2ccccc12 | 1.17 µM (active) | 0.737 µM (active) | 1.47 µM (active) | 657 nM (active) | 293 nM (active) | 1.65 µM (active) | 1.65 µM (active) | 1.47 µM (active) | 1.65 µM (active) | 3.72 µM (active) | 0.827 µM (active) |  | inactive |  |  |  |  |
| Cc1ccc(-c2ncn(-c3ccc(Nc4nccc(-c5cccc(N6CCOCC6)c5)n4)cc3)n2)cn1 | 0.0851 µM (active) | 0.135 µM (active) |  | 240 nM (active) | 151 nM (active) | 0.24 µM (active) | 0.12 µM (active) | 0.107 µM (active) | 0.537 µM (active) | 0.303 µM (active) | 0.107 µM (active) | inactive | inactive |  |  |  |  |
| Nc1ncnc2c1c(-c1cnc3[nH]ccc3c1)nn2C1CCCC1 | 2.33 µM (active) | 1.47 µM (active) | 0.414 µM (active) |  |  |  | 0.585 µM (active) | 1.85 µM (active) | 1.85 µM (active) | 1.87 µM (active) | 2.93 µM (active) |  | inactive |  |  |  |  |
| CCn1nnc2c(N3CCOCC3)nc(-c3ccc(NC(=O)Nc4ccc(C(=O)N5CCN(C)CC5)cc4)cc3)nc21 | 0.329 µM (active) | 0.293 µM (active) | 0.293 µM (active) |  | 522 nM (active) | 0.414 µM (active) | 0.928 µM (active) | 0.657 µM (active) | 1.17 µM (active) | 5.9 µM (active) | 1.04 µM (active) |  |  |  |  |  |  |
| CCCCc1nc2cc(C=CC(=O)NO)ccc2n1CCN(CC)CC | 1.85 µM (active) | 1.31 µM (active) | 1.31 µM (active) | 1850 nM (active) | 1310 nM (active) | 2.33 µM (active) | 3.69 µM (active) | 2.61 µM (active) | 2.93 µM (active) | 3.32 µM (active) | 1.47 µM (active) |  | inactive |  |  |  |  |
